# Experimental data: the supplement of paper PMC10849652
# About 7,900 targets were measured; listed, in parts, are those with a hit and a random draw of the rest. About 0.6% of all pairs of compound and target were hits. Values without a mark were called inactive.
# Tests used:
# Test in all cases: log2 fold change, soluble protein after heating vs DMSO (PISA); higher = thermal stabilisation; K562 cells, 10 uM, 30 min; active = over 0.2 and 3.5 SD of the protein, either way, in both replicates (recomputed)
# [1] = compound: CC[C@@H]1C(=O)N(C)c2cnc(Nc3ccc(C(=O)NC4CCN(C)CC4)cc3OC)nc2N1C1CCCC1
# Method in brief: (§1)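 Values are thermal stability changes relative to control samples and are taken from duplicates. They are stated as log2 fold changes. Before quantification by TMTpro 16plex LC-MS/MS with equalised channel sums, K562 cells at 2×10^6 cells/mL were treated with 10 μM compound for 30 min, heated in aliquots for 3 min across 48°C-58°C, pooled, extracted in PBS with 0.5% NP-40 at 4°C, and centrifuged at 21,000xg for 90 min to give the soluble supernatant.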
# volasertib = compound: CC[C@@H]1C(=O)N(C)c2cnc(Nc3ccc(C(=O)N[C@H]4CC[C@H](N5CCN(CC6CC6)CC5)CC4)cc3OC)nc2N1C(C)C [volasertib]
# Method in brief: as §1
# [2] = compound: CC[C@H](C)N1C=C(C2=C(C=C(C=C21)C3=CN=C(C=C3)N4CCNCC4)C(=O)NCC5=C(C=C(NC5=O)C)C)C
# Method in brief: as §1
# epoxomicin = compound: CC[C@H](C)[C@@H](C(=O)N[C@@H]([C@@H](C)O)C(=O)N[C@@H](CC(C)C)C(=O)[C@]1(CO1)C)NC(=O)[C@H]([C@@H](C)CC)N(C)C(=O)C [epoxomicin]
# Method in brief: as §1
# [3] = compound: CCn1c(C(=O)N(C2CC2)C2CC2)cc2c3c(ncn3C)c(Nc3cc(C)n(C)n3)nc21
# Method in brief: as §1
# [4] = compound: CCn1cc(-c2ccnc3[nH]c(-c4cccc(CN(C)C)c4)cc23)c(-c2ccc(NC(=O)N(C)C)cc2)n1
# Method in brief: as §1
# [5] = compound: CN(C)CC(=O)Nc1ccc2[nH]c(=O)c3ccccc3c2c1
# Method in brief: as §1
# rosiglitazone = compound: CN(CCOC1=CC=C(C=C1)C[C@H]2C(=O)NC(=O)S2)C3=CC=CC=N3 (racemic) [rosiglitazone]
# Method in brief: as §1
# [6] = compound: CN1C2=C(C3=C1C(=O)N(N=C3)CC4=CC(=CC=C4)N)SC(=C2)S(=O)C
# Method in brief: as §1
# [7] = compound: CN1CCC(CNc2ccc3ncc(-c4cccc(OC(F)(F)F)c4)n3n2)CC1
# Method in brief: as §1
# saracatinib = compound: CN1CCN(CCOc2cc(OC3CCOCC3)c3c(Nc4c(Cl)ccc5c4OCO5)ncnc3c2)CC1 [saracatinib]
# Method in brief: as §1
# sotrastaurin = compound: CN1CCN(c2nc(C3=C(c4c[nH]c5ccccc45)C(=O)NC3=O)c3ccccc3n2)CC1 [sotrastaurin]
# Method in brief: as §1
# alvocidib = compound: CN1CC[C@H](c2c(O)cc(O)c3c(=O)cc(-c4ccccc4Cl)oc23)[C@H](O)C1 [alvocidib]
# Method in brief: as §1
# Tubastatin A = compound: CN1CCc2c(c3ccccc3n2Cc2ccc(C(=O)NO)cc2)C1 [Tubastatin A]
# Method in brief: as §1
# [8] = compound: CNC(=O)C1=CC=CC=C1NC2=NC(=NC=C2Cl)NC3=C(C=C(C=C3)N4CCOCC4)OC
# Method in brief: as §1
# defactinib = compound: CNC(=O)c1ccc(Nc2ncc(C(F)(F)F)c(NCc3nccnc3N(C)S(C)(=O)=O)n2)cc1 [defactinib]
# Method in brief: as §1
# rucaparib = compound: CNCc1ccc(-c2[nH]c3cc(F)cc4c3c2CCNC4=O)cc1 [rucaparib]
# Method in brief: as §1
# [9] = compound: CNc1nc(-c2ccc3c(N)n[nH]c3c2)cc(N2C[C@@H](C(=O)NC3CCCCC3)CC[C@H]2C)n1
# Method in brief: as §1
# encorafenib = compound: COC(=O)N[C@@H](C)CNc1nccc(-c2cn(C(C)C)nc2-c2cc(Cl)cc(NS(C)(=O)=O)c2F)n1 [encorafenib]
# Method in brief: as §1
# [10] = compound: COC(=O)[C@H](CCSC)NC(=O)C1=C(C=C(C=C1)NC[C@H](CS)N)C2=CC=CC=C2
# Method in brief: as §1
# UniProt Q92560, sequence (Q92560 whole entry, looked up): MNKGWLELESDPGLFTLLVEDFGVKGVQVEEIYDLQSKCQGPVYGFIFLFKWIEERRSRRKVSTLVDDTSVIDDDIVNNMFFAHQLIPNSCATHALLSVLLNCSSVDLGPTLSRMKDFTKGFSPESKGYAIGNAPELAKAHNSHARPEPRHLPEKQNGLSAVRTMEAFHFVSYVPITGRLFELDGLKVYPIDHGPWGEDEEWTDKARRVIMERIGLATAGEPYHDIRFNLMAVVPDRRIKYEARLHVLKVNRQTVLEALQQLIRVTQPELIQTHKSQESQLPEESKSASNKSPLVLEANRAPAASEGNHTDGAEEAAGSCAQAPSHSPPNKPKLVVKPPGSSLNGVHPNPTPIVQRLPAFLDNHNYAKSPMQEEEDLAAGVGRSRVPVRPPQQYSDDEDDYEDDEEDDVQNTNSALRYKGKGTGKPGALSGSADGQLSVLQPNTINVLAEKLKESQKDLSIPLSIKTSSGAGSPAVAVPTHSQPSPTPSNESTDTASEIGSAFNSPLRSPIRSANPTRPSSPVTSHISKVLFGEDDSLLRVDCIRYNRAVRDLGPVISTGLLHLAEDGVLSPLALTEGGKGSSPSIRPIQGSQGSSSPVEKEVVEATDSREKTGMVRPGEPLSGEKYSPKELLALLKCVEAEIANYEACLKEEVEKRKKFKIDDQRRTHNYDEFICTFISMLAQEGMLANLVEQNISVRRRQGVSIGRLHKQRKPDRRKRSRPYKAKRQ
# UniProt Q2TAA5, sequence (Q2TAA5 whole entry, looked up): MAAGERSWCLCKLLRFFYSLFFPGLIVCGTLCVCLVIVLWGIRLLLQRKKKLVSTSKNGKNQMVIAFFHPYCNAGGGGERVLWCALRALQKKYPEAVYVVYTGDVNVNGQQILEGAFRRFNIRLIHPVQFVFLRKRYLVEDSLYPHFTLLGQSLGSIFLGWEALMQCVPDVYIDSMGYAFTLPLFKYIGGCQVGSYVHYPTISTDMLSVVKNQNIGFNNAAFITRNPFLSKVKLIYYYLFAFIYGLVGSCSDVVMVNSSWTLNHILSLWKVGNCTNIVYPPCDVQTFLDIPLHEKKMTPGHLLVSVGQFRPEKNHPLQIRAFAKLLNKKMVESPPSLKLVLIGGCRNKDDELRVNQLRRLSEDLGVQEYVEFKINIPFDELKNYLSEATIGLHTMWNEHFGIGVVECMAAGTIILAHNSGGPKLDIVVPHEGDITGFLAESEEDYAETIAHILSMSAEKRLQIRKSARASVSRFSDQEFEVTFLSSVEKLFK
# UniProt O95870, sequence (O95870 whole entry, looked up): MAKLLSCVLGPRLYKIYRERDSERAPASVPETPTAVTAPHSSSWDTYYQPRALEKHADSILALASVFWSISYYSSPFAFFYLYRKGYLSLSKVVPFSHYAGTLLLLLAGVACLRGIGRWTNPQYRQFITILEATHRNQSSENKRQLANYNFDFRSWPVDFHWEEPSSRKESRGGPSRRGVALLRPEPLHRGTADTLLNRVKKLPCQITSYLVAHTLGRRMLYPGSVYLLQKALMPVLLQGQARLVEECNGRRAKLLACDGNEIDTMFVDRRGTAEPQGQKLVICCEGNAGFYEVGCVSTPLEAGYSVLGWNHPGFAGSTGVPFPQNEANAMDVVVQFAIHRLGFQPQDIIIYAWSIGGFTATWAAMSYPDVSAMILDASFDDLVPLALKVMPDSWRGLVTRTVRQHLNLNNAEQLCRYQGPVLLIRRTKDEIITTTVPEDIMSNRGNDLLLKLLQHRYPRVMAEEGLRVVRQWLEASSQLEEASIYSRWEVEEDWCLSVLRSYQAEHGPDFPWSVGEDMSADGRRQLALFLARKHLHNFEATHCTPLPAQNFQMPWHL
# UniProt Q8NBU5, sequence (Q8NBU5 whole entry, looked up): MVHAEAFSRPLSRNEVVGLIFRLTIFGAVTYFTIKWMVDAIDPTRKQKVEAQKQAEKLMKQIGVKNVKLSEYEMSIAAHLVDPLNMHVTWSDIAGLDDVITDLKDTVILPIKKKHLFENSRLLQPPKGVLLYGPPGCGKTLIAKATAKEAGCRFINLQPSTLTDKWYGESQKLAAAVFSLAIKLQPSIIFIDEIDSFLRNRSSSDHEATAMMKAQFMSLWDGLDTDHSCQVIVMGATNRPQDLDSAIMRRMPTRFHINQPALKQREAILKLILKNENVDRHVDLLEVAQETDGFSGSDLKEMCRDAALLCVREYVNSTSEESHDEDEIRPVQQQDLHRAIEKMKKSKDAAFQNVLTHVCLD
# UniProt Q5T9A4, sequence (Q5T9A4 whole entry, looked up): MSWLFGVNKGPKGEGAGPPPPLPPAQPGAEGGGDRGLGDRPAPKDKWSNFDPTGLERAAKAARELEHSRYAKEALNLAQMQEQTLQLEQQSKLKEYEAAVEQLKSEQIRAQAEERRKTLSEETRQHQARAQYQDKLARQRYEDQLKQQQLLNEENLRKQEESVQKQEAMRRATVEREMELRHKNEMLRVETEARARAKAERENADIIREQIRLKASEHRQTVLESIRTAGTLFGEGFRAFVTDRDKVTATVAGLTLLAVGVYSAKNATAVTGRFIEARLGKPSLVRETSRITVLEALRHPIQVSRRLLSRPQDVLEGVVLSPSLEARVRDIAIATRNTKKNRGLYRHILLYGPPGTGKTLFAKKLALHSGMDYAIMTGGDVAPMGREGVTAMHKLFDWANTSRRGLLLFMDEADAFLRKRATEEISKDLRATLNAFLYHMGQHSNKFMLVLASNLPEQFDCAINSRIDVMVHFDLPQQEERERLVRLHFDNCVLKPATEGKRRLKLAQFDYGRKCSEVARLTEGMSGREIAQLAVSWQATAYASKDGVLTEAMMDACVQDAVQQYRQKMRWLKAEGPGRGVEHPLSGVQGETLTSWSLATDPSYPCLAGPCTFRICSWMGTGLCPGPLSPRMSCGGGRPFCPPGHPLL
# UniProt Q07960, sequence (Q07960 whole entry, looked up): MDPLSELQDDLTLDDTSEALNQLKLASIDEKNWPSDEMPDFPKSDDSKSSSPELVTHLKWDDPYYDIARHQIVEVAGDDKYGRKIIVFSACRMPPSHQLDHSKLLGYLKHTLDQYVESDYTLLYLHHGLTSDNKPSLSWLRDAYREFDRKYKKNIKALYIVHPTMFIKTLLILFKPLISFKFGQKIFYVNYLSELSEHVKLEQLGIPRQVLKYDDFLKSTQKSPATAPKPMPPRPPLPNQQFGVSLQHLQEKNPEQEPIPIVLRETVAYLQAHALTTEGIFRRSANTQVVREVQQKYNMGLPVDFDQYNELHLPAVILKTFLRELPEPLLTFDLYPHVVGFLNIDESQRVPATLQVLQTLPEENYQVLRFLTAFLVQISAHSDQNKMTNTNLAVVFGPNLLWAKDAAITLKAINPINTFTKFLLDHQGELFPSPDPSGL
# UniProt P55196, sequence (P55196 whole entry, looked up): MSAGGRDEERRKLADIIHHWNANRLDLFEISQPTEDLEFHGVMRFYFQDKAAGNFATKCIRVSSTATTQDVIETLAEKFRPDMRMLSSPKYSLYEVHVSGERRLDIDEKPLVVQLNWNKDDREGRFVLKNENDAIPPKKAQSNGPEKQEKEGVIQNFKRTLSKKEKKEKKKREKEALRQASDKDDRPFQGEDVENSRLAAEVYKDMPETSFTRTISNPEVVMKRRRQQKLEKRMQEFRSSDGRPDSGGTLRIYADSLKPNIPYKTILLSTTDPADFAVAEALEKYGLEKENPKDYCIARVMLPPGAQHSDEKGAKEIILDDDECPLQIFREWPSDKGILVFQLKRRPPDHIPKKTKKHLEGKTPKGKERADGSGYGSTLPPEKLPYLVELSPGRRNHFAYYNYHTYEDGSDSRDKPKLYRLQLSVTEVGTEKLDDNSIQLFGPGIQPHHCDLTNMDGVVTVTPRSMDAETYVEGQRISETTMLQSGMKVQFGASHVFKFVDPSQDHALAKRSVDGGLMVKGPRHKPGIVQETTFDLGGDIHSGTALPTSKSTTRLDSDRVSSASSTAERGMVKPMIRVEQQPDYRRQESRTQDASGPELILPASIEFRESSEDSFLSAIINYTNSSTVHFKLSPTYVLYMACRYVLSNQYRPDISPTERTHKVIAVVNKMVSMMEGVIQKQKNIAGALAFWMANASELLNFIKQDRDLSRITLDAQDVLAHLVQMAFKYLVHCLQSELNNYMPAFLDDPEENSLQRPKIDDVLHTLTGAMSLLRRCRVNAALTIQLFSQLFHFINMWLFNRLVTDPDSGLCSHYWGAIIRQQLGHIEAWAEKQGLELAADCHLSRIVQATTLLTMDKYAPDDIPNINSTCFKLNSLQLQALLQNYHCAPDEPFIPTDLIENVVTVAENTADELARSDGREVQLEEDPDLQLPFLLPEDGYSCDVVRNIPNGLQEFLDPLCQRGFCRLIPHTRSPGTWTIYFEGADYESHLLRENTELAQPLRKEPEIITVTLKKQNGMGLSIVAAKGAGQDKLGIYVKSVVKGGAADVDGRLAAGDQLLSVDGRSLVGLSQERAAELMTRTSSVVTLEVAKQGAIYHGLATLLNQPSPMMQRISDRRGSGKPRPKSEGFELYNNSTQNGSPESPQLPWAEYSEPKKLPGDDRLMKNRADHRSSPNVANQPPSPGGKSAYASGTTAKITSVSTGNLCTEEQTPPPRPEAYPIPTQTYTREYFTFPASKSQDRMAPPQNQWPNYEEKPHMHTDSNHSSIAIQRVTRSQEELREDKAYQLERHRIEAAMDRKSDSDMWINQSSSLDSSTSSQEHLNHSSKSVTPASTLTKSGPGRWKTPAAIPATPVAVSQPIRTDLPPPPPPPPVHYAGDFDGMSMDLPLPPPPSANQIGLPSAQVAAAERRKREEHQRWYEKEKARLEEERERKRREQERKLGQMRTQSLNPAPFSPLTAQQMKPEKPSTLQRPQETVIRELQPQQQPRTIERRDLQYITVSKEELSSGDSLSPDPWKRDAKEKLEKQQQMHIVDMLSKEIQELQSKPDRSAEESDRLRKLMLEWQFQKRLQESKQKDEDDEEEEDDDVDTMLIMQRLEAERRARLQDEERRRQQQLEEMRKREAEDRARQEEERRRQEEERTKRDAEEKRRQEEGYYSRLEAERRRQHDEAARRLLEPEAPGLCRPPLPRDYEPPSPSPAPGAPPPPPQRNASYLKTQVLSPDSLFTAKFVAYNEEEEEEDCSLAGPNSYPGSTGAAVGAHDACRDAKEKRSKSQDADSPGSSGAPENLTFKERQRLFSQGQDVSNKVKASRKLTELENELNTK
Target,log2 fold change [1],log2 fold change (volasertib),log2 fold change [2],log2 fold change (epoxomicin),log2 fold change [3],log2 fold change [4],log2 fold change [5],log2 fold change (rosiglitazone),log2 fold change [6],log2 fold change [7],log2 fold change (saracatinib),log2 fold change (sotrastaurin),log2 fold change (alvocidib),log2 fold change (Tubastatin A),log2 fold change [8],log2 fold change (defactinib),log2 fold change (rucaparib),log2 fold change [9],log2 fold change (encorafenib),log2 fold change [10]
ATAD3B (UniProt Q5T9A4),-0.076,-0.167,0.093,-0.045,-0.018,0.112,-0.026,0.005,0.167,-0.339 (active),-0.047,-0.101,0.091,-0.009,-0.084,0.096,0.25,0,0.125,0.033
ARHGAP1 (UniProt Q07960),0.014,-0.027,0.021,0.013,-0.006,-0.082,-0.007,0.03,-0.014,0.19,-0.015,-0.03,-0.057,0.044,-0.032,-0.046,0.005,-0.019,0.001,-0.014
ARFGAP1 (UniProt Q8N6T3),-0.182,-0.545 (active),0.056,0.026,-0.042,0.008,0.036,-0.003,-0.016,0.068,-0.021,-0.086,-0.029,0.034,0.068,-0.158,-0.048,-0.087,0.068,-0.044
ATP6V0A2 (UniProt Q9Y487),-0.039,-0.039,0.067,0.043,0.007,0.028,-0.034,-0.037,0.006,-0.169,-0.009,-0.07,0.036,0.061,-0.003,0.019,-0.003,-0.021,0.043,-0.039
AP2B1 isoform 2 (UniProt P63010),0.065,-0.064,-0.001,-0.004,0.05,-0.021,-0.007,-0.018,-0.016,0.045,0.057,-0.003,0.017,0.001,0.022,0.005,0.043,-0.011,0.027,0.005
B4GALT1 (UniProt P15291),-0.324 (active),-0.571 (active),0.033,0.051,0.041,-0.048,-0.03,0.072,-0.081,-0.28 (active),-0.017,-0.07,-0.117,0.063,0.023,0.066,0.013,-0.041,0.032,-0.084
AFDN isoform 5 (UniProt P55196),-0.072,-0.254 (active),0.05,0.047,-0.047,-0.099,0.008,0.044,-0.003,-0.353 (active),-0.034,-0.032,-0.095,0.025,-0.043,-0.115,0.023,0.035,0.077,-0.033
BAP1 (UniProt Q92560),-0.037,0.13,0,-0.092,-0.019,0.101,-0.093,0.021,0.047,0.055,-0.091,0.089,0.053,0.042,-0.1,0.09,0.037,0.061,0.014,-0.017
ARF4 (UniProt P18085),0.064,0.094,0.009,0.112,-0.008,0.014,0.041,-0.033,-0.076,0.097,0.052,0.028,-0.005,0.011,0.028,-0.005,-0.051,-0.004,0,-0.032
AKT1 (UniProt P31749),0,-0.503,0.068,0.158,-0.119,-0.08,0.133,0.257,0.107,0.222,-0.163,-0.25,-0.043,0.111,0.317,-0.062,0.038,-0.24,-0.003,-0.025
ATAD1 (UniProt Q8NBU5),-0.008,-0.127,0.056,0.065,-0.013,-0.027,0.064,0.021,-0.033,-0.046,-0.044,0.029,-0.007,0.008,-0.032,-0.029,0.018,0.136,0.017,-0.042
AGRN (UniProt O00468),0.042,-0.001,0.005,0.065,-0.018,0.053,0.016,-0.012,0.062,-0.02,0.062,0.065,-0.009,-0.01,0,-0.119,0.032,-0.164,0.034,0.014
ALG11 (UniProt Q2TAA5),-0.034,-0.17,0.126,0.038,-0.075,0.006,0.018,0.021,-0.109,0.042,0.047,0.013,-0.064,-0.023,-0.018,-0.021,-0.015,-0.021,0.073,-0.082
ATP6V0A1 isoform 3 (UniProt Q93050),-0.056,0.174,-0.01,0.044,0.034,-0.054,-0.009,-0.017,0.239,-0.137,-0.253,-0.236,0.06,0.089,-0.052,0.125,0.154,0.032,0.196,-0.02
ARFIP1 (UniProt P53367),-0.008,-0.184,0.113,-0.003,-0.101,0.083,-0.011,0.856,-0.053,-0.421,0.043,-0.037,-0.031,0.047,-0.351 (active),-0.08,-0.086,0.075,-0.01,0.163
ABHD16A (UniProt O95870),0.134,0.079,-0.01,-0.008,-0.092,-0.09,-0.018,-0.003,-0.076,0.283,0.01,0.214,-0.033,0.004,0.031,-0.065,-0.017,0.162,-0.05,0.031
